The text below walks through data of PubChem BioAssay AID687014 (The Scripps Research Institute Molecular Screening Center, 2013).

Among all 370,000 compounds or so, about 6,800 (1.8%) were called active.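 The calls were made as follows: active = activation above a cutoff set at the mean of all screened compounds plus 3 SD (cut at about 10% in these data); inactive = the rest.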 The sample as a whole holds a higher share of actives than the screen did.

This assay concerns Nuclear hormone receptor DAF-12 (Heterodera glycines), GAL4 fusion. As to the kind of experiment: hgDAF-12 GAL4 fusion reporter activation – cell-based, luminescence, HEK293, UAS-luciferase, primary screen (AID 687014).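 Also: 0% = DMSO wells and 100% = sodium butyrate wells.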 Conditions: HEK293 GAL4-hgDAF12 UAS-luciferase reporter, agonist luminescence; at 6.8 µM; active compounds read high; normalized to butyrate control.
Consider `COCCNC(=O)Nc1ccc2nc(-c3ccco3)c(-c3ccco3)nc2c1`, for which the activation is -6.29% (inactive). With `COC(=O)[C@]12C[C@H](CC(=O)NCc3ccccc3)C(=O)N(CCC3=CCCCC3)C1=C[C@H](C(C)(C)C)O[C@@H]2C` the figure was -0.89% (inactive); with `COC(=O)c1cc2c(c3c4ccccc4n(S(=O)(=O)c4cccc(C)c4)c13)C(=O)N(Cc1ccccc1)C2`, 0.97% (inactive); with `Cc1ccc(S(=O)(=O)NCCC(=O)Nc2cccc(S(N)(=O)=O)c2)cc1C`, 1.82% (inactive).

With `CC(=NNC(N)=O)c1ccc(Cl)c(-n2cccc2)c1`, the activation was 1.64% (inactive). In the case of `CC(NC(=O)c1cccc2ccccc12)c1ccc2c(c1)CCCC2` (centres undefined) it was 1.33% (inactive); in that of `Nc1[nH]c(C(=O)c2ccccc2)c(-c2ccncc2)c1C(=O)NCc1cccc2ccccc12`, -0.47% (inactive). In the case of `CCOC(=O)c1c(C)[nH]c(C2=NNC(=NC(C)COC)SC2)c1C` (centres undefined) it was 12.9% (active); in that of `O=C(Nc1ccc(F)cc1)C(CCc1ccccc1)N1CCN(CC(=O)N2CCCC2)CC1` (centres undefined), -2.94% (inactive); in that of `CC(C)(C)OC(=O)N(Cc1ccccc1)Cc1ccc(OCc2cccc(NC(=O)c3ccccc3)c2)cc1`, 3.23% (inactive). In the case of `COc1ccc(-c2nc3n(c2Br)CCC3)cc1` it was 5.25% (inactive); in that of `COc1ccc(Nc2ccc3ccccc3c2)cc1`, 18.4% (active); in that of `COc1ccc(C(=O)/C=C/c2ccc(-c3ccccc3)cc2)cc1CSCC(=O)O`, -3.73% (inactive).

For `COc1ccc(NC(=O)C2CCC(CNC(=O)[C@@H]3Cc4ccccc4CN3)CC2)cc1` (some centres undefined), the activation was -1.49% (inactive). With `CC(=O)OC12CCCN(C1)/C(=C/c1ccncc1)C2` (centres undefined) the figure was -1.43% (inactive); with `COc1cc(NC(=O)CN(C)S(=O)(=O)c2ccc3nc(C)sc3c2)cc(OC)c1`, -1.83% (inactive); with `COc1cccc(C(O)c2nc(-c3ccc(C)c(C)c3)cs2)c1` (centres undefined), -0.02% (inactive). With `Cc1ccccc1NC(=O)COC(=O)c1ccc(Sc2ncn[nH]2)c([N+](=O)[O-])c1` the figure was 1.49% (inactive); with `Nc1ncnc2c1ncn2C1OC(CO)CC1O` (centres undefined), -1.31% (inactive). With `COC(=O)[C@]12C[C@H](CC(=O)NCc3ccccc3)C(=O)N(CCc3ccc(OC)c(OC)c3)C1=C[C@H](C(C)(C)C)O[C@@H]2C` the figure was 0.98% (inactive). As for `COc1cccc(-c2nnc(SCCOc3ccc4c(C)cc(=O)oc4c3)o2)c1`, the activation is -0.66% (inactive).

In the case of `CC(C)CNc1cccc2c1S(=O)(=O)N(Cc1cn(Cc3ccc(Cl)cc3)nn1)Cc1ccccc1O2`, the activation was 1.68% (inactive).

`Cc1ccc(-n2c(COc3ccccc3)nnc2SCC(=O)Nc2ccc3c(c2)OCCO3)cc1`: the activation is -0.21% (inactive). As for `CCOC(=O)c1ccc(CS(=O)c2ccc(Cl)cc2)o1` (centres undefined), the activation is -2.05% (inactive). As for `CC(OC(=O)Cc1ccc(F)cc1)C(=O)N1CCc2ccccc21` (centres undefined), the activation was 0.83% (inactive). With `NS(=O)(=O)c1ccc2nc(NC(=O)C3=COCCO3)sc2c1` the figure was 12.8% (active); with `COC(C(=O)Nc1ccc(S(=O)(=O)Nc2ccc(C)c(C)c2)cc1)c1ccccc1` (centres undefined), -3.51% (inactive); with `COc1cccc(-c2nnc(N(C)C(=O)c3ccno3)s2)c1`, 3.08% (inactive). As for `COc1ccc(-c2ccc3c(n2)CCCN3S(=O)(=O)c2ccc(C)cc2)cc1`, the activation was 1.42% (inactive). With `CC(=O)c1ccc(N2Cc3ccccc3C2)cc1` the figure was 12.2% (active); with `CCCN(CCC)C(=O)C1c2ccccc2Oc2ccccc21`, -0.5% (inactive); with `CS(=O)(=O)N(CC(=O)N/N=C/c1ccccn1)c1ccc(Oc2ccccc2)cc1`, 2.64% (inactive). For the molecule `CN(CC(=O)Nc1c(Cl)cccc1Cl)C(=O)CC1OC(=O)c2ccccc21` (centres undefined), the activation was -1.08% (inactive). With `CC(CCN1CCC(C(O)(c2ccccc2)c2ccccc2)CC1)Oc1ccc([N+](=O)[O-])cc1Cl` (centres undefined) the figure was 4% (inactive). With `COc1ccc(C=C(C#N)C#N)c(CSc2ccccn2)c1` the figure was -4.02% (inactive); with `Cn1c(=NC(=O)c2cnccn2)sc2ccccc21`, 9.34% (inactive); with `O=C(CN1CCCc2ccccc21)NCc1ccc(F)cc1`, 1.21% (inactive).

Take `C=CCN1C(=O)[C@@H](CC(=O)N2CCN(C(=O)c3ccco3)CC2)[C@]2(C(=O)OC)CCCCC=C12`: the activation is 0.44% (inactive).

In the case of `Fc1cccc(Cl)c1CSc1ccc(-c2ccco2)nn1`, the activation was 10.6% (active). Turning to `CN(C)c1ccnc2sc(C(=O)c3ccccc3)c(N)c12`, the activation was 21.3% (active).

On to `O=C(Nc1ccc(S(=O)(=O)N2CCc3ccccc3C2)cc1)c1ccccc1`, for which the activation is -0.73% (inactive). In the case of `CCOC(=O)c1cccc(NC(=O)CN(C)S(=O)(=O)c2ccc(-c3cocn3)s2)c1`, the activation was 1.77% (inactive). With `Cc1ccc(S(=O)(=O)N2C[C@@H](C)[C@]3(C2)[C@H](O)[C@H](OC(=O)NCc2ccccc2)C[C@H]2C(=O)N(c4ccccc4)C(=O)[C@H]23)cc1` the figure was -0.54% (inactive); with `O=[N+]([O-])c1ccc2c(c1)C(O)n1nc(-c3ccccc3)nc1S2` (centres undefined), -1.58% (inactive); with `COc1ccc(-c2ccccc2C2Cc3nnccc3CN2C(=O)Nc2ccccc2)cc1` (centres undefined), -0.36% (inactive). In the case of `Cc1ccc(C)c(CN2CCC(CNC(=O)C3CCCN(c4ncnc5c4nc4n5CCCCC4)C3)CC2)c1` (centres undefined) it was -0.85% (inactive). With `COc1ccc(OC)c(CNC(=O)CCc2nc(-c3cccs3)no2)c1` the figure was -2.24% (inactive); with `CC(C)=CCc1c(O)c(CC=C(C)C)c2occ(-c3ccc(O)cc3)c(=O)c2c1O`, 1.09% (inactive).

As for `O=C(NC(=S)NC1CCS(=O)(=O)C1)c1cccc([N+](=O)[O-])c1` (centres undefined), the activation was 3.84% (inactive). In the case of `CC(=O)c1sc(N/N=C/c2ccc(C(C)C)cc2)nc1C` it was 14.4% (active); in that of `CCc1ccc(CN2C(=O)c3ccccc3C2C(=O)NCC2CCCO2)cc1` (centres undefined), 0.15% (inactive). With `CCOc1cccc(C(=O)Nc2cnn(Cc3ccccc3)c2)c1` the figure was 2.99% (inactive); with `Cc1cccc(Nc2nc(-c3ccccc3)cs2)n1`, 18.8% (active). With `C/C(=C(\C#N)C(=O)NCCCN1CCOCC1)N(C)C` the figure was -0.63% (inactive); with `Cc1ccc(C(=O)Nc2ccc3c(c2)OCCO3)cc1S(=O)(=O)N1CCOCC1`, 11% (active); with `CN1CCN(NC(=O)c2ccc(S(=O)(=O)N3CCCCCC3)cc2)CC1`, -0.88% (inactive). As for `CSCCC(NC(=O)c1ccco1)C(=O)OCC(=O)Nc1ncc(Cl)c(C)c1Cl` (centres undefined), the activation was -1.62% (inactive). For the molecule `CCCOc1ccccc1-c1nc(SCCC(=O)O)n[nH]1`, the activation was -0.41% (inactive). With `O=C(Oc1ccc(-c2nc(-c3ccccn3)no2)cc1)c1ccccc1` the figure was 10.9% (active).
